eIF4H FP inh: human eIF4H binding inhibitors, primary screen, translation initiation inhibitor project, biochemical, uHTS, fluorescence polarization; Eukaryotic translation initiation factor 4H (Homo sapiens), Q15056; actives 0.94% (n = 290,000); eIF4H fluorescence polarization binding assay; inhibition, % at 35 µM;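 note: calls also rest on retests at 20 µM and on dose response follow-up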
MLLE-PAM2 inh: inhibitors of PABP1 MLLE–PAM2 peptide binding, primary screen, biochemical, fluorescence polarization, FITC-PAM2, GST-MLLE; Polyadenylate-binding protein 1 (Homo sapiens), P11940; inhibition, % at 20 µM; actives 0.36% (n = 360,000); in the data active = inhibition above about 35%, passing the limit was not always enough;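 note: plate controls were DMSO wells with GST-MLLE for no effect and wells lacking GST-MLLE protein for full effect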
EBV gp42 block: Epstein-Barr virus gp42 inhibitors, primary screen, biochemical, uHTS, fluorescence polarization. Glycoprotein 42 (Epstein-Barr virus (strain AG876)), Q1HVG2. Fluorescence polarization binding assay, mP read-out. inhibition, % (tested at 21.74 µM). actives 0.42% (n = 220,000). AID 1085, 2008; in the data active = inhibition above about 50%
eIF4E-4G inh: eIF4E–eIF4G protein interaction inhibitors, primary screen, biochemical, uHTS, TR-FRET, eIF4GI fragment. Eukaryotic translation initiation factor 4E (Mus musculus) + Eukaryotic translation …. TR-FRET eIF4E-eIF4GI(517-606) binding, 2 h. inhibition, % at 21.7 µM. actives 0.37% (n = 220,000). AID 782, 2007;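 active = inhibition above about 30%, limit read from the data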;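 note: 0% = full FRET control wells and 100% = background wells lacking eIF4GI fragment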
PABP polyA inh: PABP poly(A) RNA binding inhibitors, primary screen, biochemical, fluorescence polarization, uHTS; Polyadenylate-binding protein 1 (Homo sapiens), P11940; calls only at 35 µM; actives 1% (n = 290,000); AID 2014, 2009;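 note: calls also rest on retests at 20 µM and on dose response follow-up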
Active calls of the source: *; i = inactive; ? = inconclusive; . = not tested or not shown; + = active, no number; [ ] = another dose, or the depositor's remark. Only some compounds are listed: those with a hit (about 1.7% of all), similar ones and a draw of the others. Unless noted, the rule behind the calls is not given here.

SMILES	eIF4H FP inh	MLLE-PAM2 inh	EBV gp42 block	eIF4E-4G inh	PABP polyA inh
O=C(Nc1ccc(F)cc1)c1csc(Cc2ccccc2)n1	5.5*	-6.6	4.6	-1.4	i
COC(=O)c1c(C(=O)OC)c(-c2cccc(Cl)c2)n2c1CS(=O)(=O)C2	1.5	-0.6	.	.	i
CCO[C@H]1OC(C(=O)O)=C[C@@H](C2CC2)[C@@H]1CCCO	5.7	.	-4.7	1.4	i
Cc1ccn2cc(CC(=O)O)nc2c1	?	17.5	5.4	8.1	+
CCN(CCC#N)c1ccc(/C=N/Nc2nc(C)cc(=O)[nH]2)c(C)c1	2.2*	-0.3	-4.5	2.5	+
Cc1ccccc1N1C(=O)c2cccc3c(N(C)CCO)ccc(c23)C1=O	?	88.1	125.9*	-4.7	?
COC(=O)c1ccc(OC(=O)c2ccc(OC)c(OC)c2)c(OC)c1	-13.1	12.6	11.4	3.8	i
CC(C)c1nnc(NC(=O)C2c3ccccc3Oc3ccccc32)s1	-9.0	15.1	-17.3	-1.2	i
CN(CC(=O)Nc1cccc(F)c1)C(=O)c1ccccc1OCCOc1ccccc1	.	7.2	.	.	.
COc1cc(/C=N/OCC(=O)Nc2ccc(OC(F)F)cc2)ccc1OCc1ccccc1	66.2*	-57.3	-135.7	-1.3	i
CCOC(=O)C1=C(C)N=c2s/c(=C\c3ccc(OCC(=O)O)cc3)c(=O)n2C1c1ccccc1 (configuration not stated)	21.5	-68.5	.	.	i
Cc1ccc(-c2cc(-c3ccc(Cl)cc3)c(C#N)c(N)n2)o1	91.1	-8.7	7.1	72.3*[fluorescence artefact?]	i
O=C(Nc1ccc(Br)cc1)c1ccc2ncsc2c1	5.9	-35.3	.	.	i
CC(C)c1ccc(N2C(=O)CC(Sc3ncccn3)C2=O)cc1 (configuration not stated)	-13.8	38.5*	.	.	i
O=S(=O)(Nc1ccc2c(c1)OCCO2)c1cccc2cccnc12	-2.5	3.2	99.4*	-2.5	i
Cc1cc2cc(CNC(=O)c3ccc(S(=O)(=O)N(C)C)cc3)ccc2n1C	?	50.3*	-6.1	-2.6	i
Oc1ccc(/C=N/Nc2ccc(C(F)(F)F)cn2)cc1	6.5	7.3	6.6	-1.0	i
O=C(CCS(=O)(=O)c1cccs1)N1CCCC1	-10.2	20.5	-4.4	50.2*	i
COc1ccc2c(=O)c3c(=O)n(-c4ccccc4)c(-c4ccc(C)cc4)nc3oc2c1	-4.5	0.7	-9.4	-0.9	i
CCn1nccc1NC(=O)c1csc([C@H]2C[C@H](O)[C@@H](CO)O2)n1	.	0.6	.	.	.
O=C(COC(=O)c1ccc(NS(=O)(=O)c2cccs2)cc1)NCc1ccco1	99.7*	-6.3	67.1*	19.6	+
CCC(CC)C(=O)Nc1cc([N+](=O)[O-])ccc1F	-4.0	-5.1	1.8	0.9	i
Cc1ccc(-c2cc(-c3ccccc3)nc(NN)n2)cc1	-3.5	-9.2	.	.	i
CC(C)C(C(=O)Nc1nccs1)c1ccccc1 (configuration not stated)	9.3	13.9	3.8	1.1	i
CN1C(=O)c2ccc(C(=O)Nc3ccccc3O)cc2C1=O	2.6	-5.4	.	.	i
SMILES	eIF4H FP inh	MLLE-PAM2 inh	EBV gp42 block	eIF4E-4G inh	PABP polyA inh
CC(C)CCN1C(=O)c2ccc(C(=O)Nc3ccc(O)cc3C(=O)O)cc2C1=O	81.1*	1.7	.	.	+
COc1cc(NC(=O)c2cccs2)c(C(=O)OCC(=O)NCc2ccco2)cc1OC	89.4*	-24.4	-22.9	-8.9	+
CN(C)c1ncnc2c1ncn2[C@H]1CN(Cc2ccco2)C[C@@H](CO)O1	.	8.9	.	.	.
Cc1nc(NC(=S)NC(=O)c2cccs2)ccc1Br	3.3	6.1	-8.5	-0.7	i
COc1ccc(-c2ccc(/C=N/N3C(=O)C4C5C=CC(C6CC56)C4C3=O)o2)c([N+](=O)[O-])c1 (configuration not stated)	63.5*	19.3	5.3	-2.6	+
O=C(O)/C(=C/c1ccco1)NC(=O)c1ccccc1	72.1*	5.9	-0.7	9.9	+

Assay outcomes (PubChem)
